Activity calls are given as the source filed them.

NADPH oxidase 2 (Homo sapiens), sequence (P04839 whole entry, looked up): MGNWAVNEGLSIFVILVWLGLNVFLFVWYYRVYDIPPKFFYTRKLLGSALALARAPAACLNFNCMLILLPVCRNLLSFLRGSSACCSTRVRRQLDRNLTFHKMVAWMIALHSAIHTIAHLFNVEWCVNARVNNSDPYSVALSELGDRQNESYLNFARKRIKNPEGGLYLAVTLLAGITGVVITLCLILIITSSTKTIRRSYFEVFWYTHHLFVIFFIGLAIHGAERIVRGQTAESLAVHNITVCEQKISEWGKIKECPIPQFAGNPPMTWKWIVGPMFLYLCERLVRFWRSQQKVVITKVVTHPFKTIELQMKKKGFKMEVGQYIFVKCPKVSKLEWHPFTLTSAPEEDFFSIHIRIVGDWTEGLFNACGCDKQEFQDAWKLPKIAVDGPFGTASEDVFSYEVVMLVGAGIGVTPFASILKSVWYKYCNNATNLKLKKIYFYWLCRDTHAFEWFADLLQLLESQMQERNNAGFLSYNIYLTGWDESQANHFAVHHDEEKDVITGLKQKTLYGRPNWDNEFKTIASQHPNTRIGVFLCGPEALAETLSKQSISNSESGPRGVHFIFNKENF

This assay has as its target NADPH oxidase 2 (Homo sapiens) (UniProt P04839). Put plainly: compounds shifting NOX2 Amplex Red fluorescence – cell-based, HEK293-NOX2, PMA-stimulated, NOX inhibitor project, primary screen (AID 1159). Further: test concentration not given here. The conditions noted are these: 45 min, higher = more signal, called active from +8 up or from −8 down.
With `O=C(CS)NCCCCCNC(=O)[C@@H]1C[C@@H]2C(=O)NCC(=O)N2[C@@H]1c1cccc(OCCO)c1`, the z-score is 1.52 (inactive).
As for `O=C(CS)NCCCCCNC(=O)[C@H]1C[C@H]2C(=O)NCC(=O)N2[C@H]1c1cccc(OCCO)c1`, the figure is 0.448 (inactive); as for `CN(C)CCCCNC(=O)[C@@H]1C[C@@H]2C(=O)N[C@@H](CCCCN)C(=O)N2[C@@H]1c1ccc(O)cc1`, 1.42 (inactive).
For the compound `COc1ccc(CCNC(=O)[C@@]2(C)c3ccccc3C(=O)N(c3ccc(C)cn3)[C@H]2c2ccc(CO)cc2)cc1`, the z-score is -0.911 (inactive).
With `O=C(NCCN1CCOCC1)[C@@H]1c2ccccc2C(=O)N(Cc2cc(C(F)(F)F)cc(C(F)(F)F)c2)[C@H]1c1ccc(CO)cc1`, the z-score was -0.0635 (inactive).
As for `O=C(NCc1ccccc1)[C@@H]1c2ccccc2C(=O)N(C2Cc3ccccc3C2)[C@H]1c1ccc(CO)cc1`, the figure is -0.0422 (inactive).
For `COCCOC(=O)N1C(=O)[C@@]2(c3cc(C#CC4(O)CCCCCC4)ccc31)[C@H](C(=O)Nc1nc3ccccc3s1)[C@H]1C(=O)O[C@H](c3ccccc3)[C@H](c3ccccc3)N1[C@@H]2c1ccccc1OCCO` the value was 1.85 (inactive); for `CC1CC/C=C\[C@H]2OC34C=CCN(c5ccc6ccccc6c5)C(=O)[C@H]3N(CCO)C(=O)[C@@H]4C2C(=O)O1` (some centres undefined), 1.43 (inactive).
In the case of `O=C1O[C@@H](c2ccccc2)[C@@H](c2ccccc2)N2[C@@H](c3ccc(OCCO)cc3)[C@]3(C(=O)Nc4ccc(C#CCCO)cc43)[C@@H](C(=O)NC[C@H](O)c3ccccc3)[C@H]12`, the z-score is 2.21 (inactive).

Source of the values: PubChem BioAssay.
